Test results reported in PubChem BioAssay AID1159580 (chemical genetic matrix, 2015).
Screen size: about 5,500 compounds; about 2,000 (36%) were called active. Not shown: some 18% with an inconclusive outcome. Cut-off read from the data, not from the text of the source: active = normalized growth mostly below about 0.91 (no sharp cut-off); inconclusive = no clear call, values can overlap the other calls; inactive = mostly above about 0.92. This is one part of the list.

Assay: chemical genetic growth profiling, strain panel (AID 1159580);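 note: tested at 20 µM; growth read once vehicle control cultures reached saturation at 30 °C; 1 = growth at the plate median or of vehicle wells; lower values mean less growth of the strain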
Settings: growth OD

Measured: normalized growth

O=C1NC(=O)C(=O)C(=O)N1
inactive: S. cerevisiae deletion strains, locus YJR075W, strain HOC1, hits give low values 1.04 | S. cerevisiae deletion strains, locus YKL009W, strain mrt4, hits give low values 0.992 | S. cerevisiae deletion strains, locus YKL068W, hits give low values 0.997 | S. cerevisiae deletion strains, locus YKL085W, strain MDH1 (second series), hits give low values 1 | S. cerevisiae deletion strains, locus YKL085W, strain MDH1, hits give low values 1 | S. cerevisiae deletion strains, locus YKL160W, strain elf1, hits give low values 0.989 | S. cerevisiae deletion strains, locus YKL190W, strain CNB1, hits give low values 1.01 | S. cerevisiae deletion strains, locus YKR001C, strain vps1, hits give low values 0.994 | S. cerevisiae deletion strains, locus YKR026C, strain gcn3, hits give low values 0.992 | S. cerevisiae deletion strains, locus YKR091W, strain srl3, hits give low values 0.989 | S. cerevisiae deletion strains, locus YLL001W, strain dnm1, hits give low values 0.994 | S. cerevisiae deletion strains, locus YLL026W, hits give low values 0.998 | S. cerevisiae deletion strains, locus YLL041C, strain sdh2, hits give low values 1 | S. cerevisiae deletion strains, locus YLR027C, strain aat2, hits give low values 1 | S. cerevisiae deletion strains, locus YLR039C, strain RIC1, hits give low values 1.04 | S. cerevisiae deletion strains, locus YLR058C, strain SHM2, hits give low values 1.02 | S. cerevisiae deletion strains, locus YLR102C, strain apc9, hits give low values 0.987 | S. cerevisiae deletion strains, locus YLR113W, strain HOG1, hits give low values 0.967 | S. cerevisiae deletion strains, locus YLR221C, strain rsa3, hits give low values 0.99 | S. cerevisiae deletion strains, locus YLR258W, strain gsy2, hits give low values 1.01 | S. cerevisiae deletion strains, locus YLR262C, strain YPT6 (second series), hits give low values 0.989 | S. cerevisiae deletion strains, locus YLR262C, strain YPT6, hits give low values 1.04 | S. cerevisiae deletion strains, locus YLR268W, strain sec22, hits give low values 0.968 | S. cerevisiae deletion strains, locus YLR320W, strain mms22, hits give low values 0.994 | S. cerevisiae deletion strains, locus YLR330W, strain CHS5, hits give low values 1.01 | S. cerevisiae deletion strains, locus YLR342W, strain FKS1 (second series), hits give low values 1.05 | S. cerevisiae deletion strains, locus YLR342W, strain FKS1, hits give low values 0.975 | S. cerevisiae deletion strains, locus YLR357W, strain rsc2, hits give low values 0.952 | S. cerevisiae deletion strains, locus YLR370C, strain arc18, hits give low values 0.982 | S. cerevisiae deletion strains, locus YLR371W, strain rom2, hits give low values 0.978 | S. cerevisiae deletion strains, locus YLR384C, strain iki3, hits give low values 0.99 | S. cerevisiae deletion strains, locus YLR418C, strain cdc73, hits give low values 0.991 | S. cerevisiae deletion strains, locus YML016C, strain PPZ1, hits give low values 1.01 | S. cerevisiae deletion strains, locus YML032C, strain rad52, hits give low values 0.976 | S. cerevisiae deletion strains, locus YML120C, strain ndi1, hits give low values 0.99 | S. cerevisiae deletion strains, locus YML124C, strain tub3, hits give low values 0.993 | S. cerevisiae deletion strains, locus YMR058W, strain fet3, hits give low values 0.999 | S. cerevisiae deletion strains, locus YMR078C, strain ctf18, hits give low values 0.98 | S. cerevisiae deletion strains, locus YMR125W, strain sto1, hits give low values 0.982 | S. cerevisiae deletion strains, locus YMR129W, hits give low values 0.982 | S. cerevisiae deletion strains, locus YMR205C, strain PFK2, hits give low values 1 | S. cerevisiae deletion strains, locus YMR223W, strain ubp8, hits give low values 1.01 | S. cerevisiae deletion strains, locus YMR231W, strain pep5, hits give low values 0.98 | S. cerevisiae deletion strains, locus YMR263W, strain SAP30, hits give low values 1.01 | S. cerevisiae deletion strains, locus YMR307W, strain GAS1, hits give low values 1.03 | S. cerevisiae deletion strains, locus YNL067W, strain RPL9B, hits give low values 1.01 | S. cerevisiae deletion strains, locus YNL071W, strain lat1, hits give low values 0.988 | S. cerevisiae deletion strains, locus YNL128W, strain TEP1, hits give low values 1.02 | S. cerevisiae deletion strains, locus YNL153C, strain GIM3, hits give low values 1.02 | S. cerevisiae deletion strains, locus YNL183C, strain NPR1, hits give low values 0.912 | S. cerevisiae deletion strains, locus YNL209W, strain ssb2, hits give low values 0.985 | S. cerevisiae deletion strains, locus YNL233W, strain BNI4, hits give low values 1.01 | S. cerevisiae deletion strains, locus YNL248C, strain rpa49, hits give low values 0.996 | S. cerevisiae deletion strains, locus YNL250W, strain rad50, hits give low values 0.995 | S. cerevisiae deletion strains, locus YNL271C, strain bni1, hits give low values 0.995 | S. cerevisiae deletion strains, locus YNL298W, strain CLA4, hits give low values 0.999 | S. cerevisiae deletion strains, locus YNL307C, strain MCK1, hits give low values 1.01 | S. cerevisiae deletion strains, locus YNL322C, strain KRE1 (second series), hits give low values 0.989 | S. cerevisiae deletion strains, locus YNL322C, strain KRE1, hits give low values 1.01 | S. cerevisiae deletion strains, locus YNR049C, strain mso1, hits give low values 0.988 | S. cerevisiae deletion strains, locus YNR052C, strain pop2, hits give low values 0.971 | S. cerevisiae deletion strains, locus YOL006C, strain TOP1, hits give low values 1.1 | S. cerevisiae deletion strains, locus YOL012C, strain htz1 0.951 | S. cerevisiae deletion strains, locus YOL147C, strain pex11, hits give low values 0.998 | S. cerevisiae deletion strains, locus YOR001W, strain rrp6, hits give low values 0.969 | S. cerevisiae deletion strains, locus YOR061W, strain CKA2, hits give low values 1.01 | S. cerevisiae deletion strains, locus YOR069W, strain VPS5, hits give low values 1.01 | S. cerevisiae deletion strains, locus YOR070C, strain gyp1, hits give low values 0.984 | S. cerevisiae deletion strains, locus YOR080W, strain dia2, hits give low values 0.99 | S. cerevisiae deletion strains, locus YOR083W, strain WHI5, hits give low values 0.996 | S. cerevisiae deletion strains, locus YOR106W, strain vam3, hits give low values 0.99 | S. cerevisiae deletion strains, locus YOR136W, strain idh2, hits give low values 0.996 | S. cerevisiae deletion strains, locus YOR144C, strain elg1, hits give low values 0.987 | S. cerevisiae deletion strains, locus YOR184W, strain ser1, hits give low values 0.997 | S. cerevisiae deletion strains, locus YOR231W, strain MKK1, hits give low values 0.964 | S. cerevisiae deletion strains, locus YOR265W, strain rbl2, hits give low values 1.01 | S. cerevisiae deletion strains, locus YOR270C, strain vph1, hits give low values 1.07 | S. cerevisiae deletion strains, locus YOR290C, strain snf2, hits give low values 0.983 | S. cerevisiae deletion strains, locus YOR316C, strain cot1, hits give low values 0.987 | S. cerevisiae deletion strains, locus YPL051W, strain arl3, hits give low values 1.01 | S. cerevisiae deletion strains, locus YPL055C, strain LGE1, hits give low values 1.04 | S. cerevisiae deletion strains, locus YPL078C, strain atp4, hits give low values 0.987 | S. cerevisiae deletion strains, locus YPL106C, strain sse1, hits give low values 0.99 | S. cerevisiae deletion strains, locus YPL240C, strain hsp82, hits give low values 0.995 | S. cerevisiae deletion strains, locus YPL241C, strain CIN2, hits give low values 1.01 | S. cerevisiae deletion strains, locus YPL256C, strain CLN2, hits give low values 0.955 | S. cerevisiae deletion strains, locus YPR119W, strain clb2, hits give low values 0.983 | S. cerevisiae deletion strains, locus YPR141C, strain kar3, hits give low values 0.994 | S. cerevisiae deletion strains, locus YPR163C, strain tif3, hits give low values 0.987 | S. cerevisiae deletion strains, locus YPR167C, strain met16, hits give low values 0.986 | S. cerevisiae deletion strains, strain wtn01, hits give low values 0.98 | S. cerevisiae strains, strain wild type, hits give low values 1.02
